# Test results reported in PubChem BioAssay AID651899 (Broad Institute, 2012).
# Results with a measured potency or affinity are listed apart. Activity calls are given as the source filed them. No rule for the calls is given here.
# Test: HEK293 cell viability loss – plate reader, cherry-pick, cytotoxicity control, dose response (AID 651899);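 also: cells exposed to compound for 48 hours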
# Settings: series mostly up to 26 µM
row,Compound,outcome
1,Cc1cc(C(=O)CSc2nncs2)c(C)n1-c1ccc2c(c1)OCO2,inactive
2,O=C(CSc1nnc(-c2ccncc2)n1-c1ccc(Cl)cc1)NCc1cccs1,inactive
3,COCCNC(=O)C[C@H]1CC[C@@H]2[C@@H](COc3ccc(NC(=O)Nc4cccc(F)c4)cc3C(=O)N2C)O1,inactive
4,Cc1nc2nc(SCC(=O)N3CCOCC3)nn2c(C)c1Cc1c(F)cccc1Cl,inactive
5,Cc1c2cnn(CC(=O)NCc3ccccn3)c(=O)c2c(C)n1Cc1ccc(Cl)cc1,inactive
6,COc1cc(-c2n[nH]c(=S)n2C(C)c2ccccc2)cc(OC)c1OC (stereo unspecified),inactive
7,CC(=O)c1ccc(C(=O)N2CCCC(Nc3ccccc3)C2)s1 (stereo unspecified),inactive
8,COc1cccc(CNC(=O)c2ccc(NC(=O)C3=CSCCO3)cc2)c1,inactive
9,O=C(CN1C(=O)/C(=C/c2cccc(Br)c2)SC1=S)Nc1cccnc1,inactive
10,CCC(CO)[n+]1c(C)cc(/C=C2\Sc3ccccc3N2Cc2ccccc2)cc1C (stereo unspecified),inactive
11,CS(=O)(=O)N1[C@H](C(=O)NCc2ccncc2)[C@@H](CO)[C@@H]2Cn3c(ccc(C4=CCCCC4)c3=O)[C@@H]21,inactive
12,COc1ccc(-c2nc3cnccn3c2Nc2ccc3c(c2)OCO3)cc1,inactive
13,CCCOC(=O)c1cccc(NC(=O)c2cccnc2)c1,inactive
14,C=CCn1c(SCc2c(C(=O)OC)sc(N)c2C(=O)OC)nnc1-c1ccc(Cl)cc1,inactive
15,O=c1[nH]c(N2CCN(Cc3ccc4c(c3)OCO4)CC2)nc2c1CCCC2,inactive
16,Cc1cnc(C(=O)NC2CC(C)(C)Cc3c2cnn3-c2cccc(F)c2)cn1 (stereo unspecified),inactive
